# An excerpt weighted towards active compounds, which were near 1.7% of everything screened.
# LANA-H2B inh: blockers of LANA interaction with H2A/H2B – biochemical, FP readout, HTS, primary screen; Protein LANA1 (Human herpesvirus 8 type P (isolate GK18)), Q9QR71; cell-free LANA-H2A/H2B peptide, fluorescence polarization; inhibition, % (test concentration not listed); actives 0.6% (n = 320,000); AID 2629, 2010; in the data active means inhibition mostly above about 10%, no sharp cut-off; inactive means mostly below about 6.7%
# m5-HT2A agonist: mouse Htr2a agonists via beta-arrestin recruitment, primary screen, cell-based, luminescence. actives 0.66% (n = 360,000). 5-hydroxytryptamine receptor 2A (Mus musculus), P35363. activation, % at 7.6 µM. CHO-K1 mHTR2A beta-arrestin complementation; percent of 30 µM serotonin response;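 active means activation above a run cutoff, the mean activation of all tested compounds plus 3 SD, cut at about 14% in these data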;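 further: 0% = plate median of compound wells and 100% = 30 µM serotonin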
# Target sequence (P35363 whole entry, looked up): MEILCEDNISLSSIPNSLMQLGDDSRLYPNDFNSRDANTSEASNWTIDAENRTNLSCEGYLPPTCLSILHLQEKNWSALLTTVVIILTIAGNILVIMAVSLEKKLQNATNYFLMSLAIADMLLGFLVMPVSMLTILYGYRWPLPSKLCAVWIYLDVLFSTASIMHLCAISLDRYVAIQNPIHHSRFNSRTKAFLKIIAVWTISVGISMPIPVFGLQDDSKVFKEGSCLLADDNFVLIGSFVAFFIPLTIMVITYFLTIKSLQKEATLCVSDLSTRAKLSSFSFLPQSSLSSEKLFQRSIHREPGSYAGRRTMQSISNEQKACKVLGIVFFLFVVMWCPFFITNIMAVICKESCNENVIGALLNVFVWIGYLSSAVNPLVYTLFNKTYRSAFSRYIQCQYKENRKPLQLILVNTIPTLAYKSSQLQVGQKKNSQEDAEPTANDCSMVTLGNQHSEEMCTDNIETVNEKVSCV
# HDAC3 inhib: HDAC3 deacetylase inhibitors, primary screen, biochemical, fluorescence, cell-free homogeneous | Histone deacetylase 3 (Homo sapiens), O15379 | recombinant HDAC3, fluorogenic peptide/trypsin coupled | inhibition, % at 8.3 µM | actives 0.15% (n = 320,000); in the data active means inhibition above about 26%, passing the limit was not always enough
# Fh CTSL1 inh: Fasciola hepatica cathepsin L1 inhibitors, primary screen, counter-screen for PFM18AAP inhibitor project, biochemical, QFRET, fluorogenic peptide substrate. AID 1906, 2009. actives 0.49% (n = 300,000). recombinant F. hepatica cathepsin L1, Z-Leu-Arg-MCA fluorescence. inhibition, % at 5.96 µM;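 active means inhibition above the mean of all tested compounds plus 3 SD, set per screening campaign, cut at about 17% in these data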;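 further: 0% = plate median of test compound wells and 100% = 1 µM Z-Phe-Ala-diazomethylketone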
# Numbers without * were called inactive; x = no result shown; ! = not confirmed by another sample.
SMILES,LANA-H2B inh,m5-HT2A agonist,HDAC3 inhib,Fh CTSL1 inh
Cc1cc2c3c(c1)C(C)(c1ccccc1)CC(C)(C)N3C(=O)C21C(C#N)=C(N)OC2=C1C(=O)CC(C)(C)C2 (configuration not stated),1,0,-2,-4
CCCn1cnnc1CNC(=O)C1CCC(=O)N(CCCc2ccccc2)C1 (configuration not stated),-2,-3,-1,-2
CCOC(=O)C1CCN(C(=S)NC2CC3C=CC2C3)CC1 (configuration not stated),21*,7,5,-1
Cc1ccc(C(=O)/C=C/c2ccc(-c3ccc(C)cc3)o2)cc1,-3,9,3,28*
CCN(CC)Cc1c(C)[nH]c2ccc(NC(C)=O)cc2c1=O,x,6,x,x
COc1cc(C2CC(c3cccs3)=NN2C(=O)CCl)ccc1OC(F)F (configuration not stated),-5,5,10,59*
NC(=O)C1CCN(CC(O)COCc2ccccc2Cl)CC1 (configuration not stated),-3,-7,-4,3
Cc1cc(C)c(S(N)(=O)=O)c(C)c1N(C)S(=O)(=O)c1ccc(Cl)cc1,12*,-7,-5,-3
O=C(Cc1ccc(NC(=O)C2CCN(C(=O)C3CCCCC3)CC2)cc1)Nc1ccc(C(=O)N2CCOCC2)cc1,x,-4,x,x
CCOC(=O)CSc1n[nH]c(NC(=O)c2cccc(C)c2)n1,0,-1,90*,-4
CCN(CC(=O)Nc1ccccc1C(F)(F)F)C(=O)c1ccccc1SCC(=O)N1CCCC1,35*,-7,-2,-4
COc1cccc(C(C[N+](=O)[O-])c2c(C)[nH]n(-c3ccccc3)c2=O)c1 (configuration not stated),-3,5,5,101*
CCCCN(C=O)c1c(CC)nc2c(OCC(=O)C(C)(C)C)cccn12,x,10,x,x
COC(=O)CN(C#N)c1nc(NC(C)C)nc(NC(C)C)n1,0,2,-3,69*
Oc1oc(-c2ccco2)nc1C=Nc1cccc(Cl)c1,3,-2,1,37*
COCc1ccc(C(=O)NCC2(N3CCCCC3)CCCCC2)cc1,6,1,0,1
COc1ccc(C(NC(=O)C2CCN(CCc3ccccc3)CC2)c2ccccn2)cc1 (configuration not stated),x,-3,x,x
CC(C)[C@H](NC(=O)c1c(F)cccc1F)C(=O)OCC(=O)NC(=O)NC1CCCC1,14*,-2,-6,-15
CCCC(=O)N1CCC1(C)C(=O)NS(=O)(=O)c1cc(C)ccc1F (configuration not stated),x,4,x,x
Cc1ccc(S(=O)(=O)N2CCN(C(=O)COC(=O)c3ccccc3OC(F)F)CC2)c(C)c1,x,7,x,x
O=C(O)c1nn(CC(=O)N2CCCCCC2)c(=O)c2ccccc12,9,1,-8,0
O=C(CCC(=O)NCCO)NCCO,3,6,1,-6
CCC(C)(CN(C)C)OC(=O)c1ccccc1 (configuration not stated),1,7,-6,-2
O=C1Nc2ccc(Br)cc2/C1=C/C1CC=CCC1 (configuration not stated),-1,6,0,28*
O=C(Oc1ccc(-c2cnc3ccccc3n2)cc1)c1ccco1,3,4,-3,-16
SMILES,LANA-H2B inh,m5-HT2A agonist,HDAC3 inhib,Fh CTSL1 inh
NC(=O)c1ccc(N=C2C(=O)Nc3ccc([N+](=O)[O-])cc32)cc1,-2,-1,6,109*
COC(=O)[C@@]12CCCN1[C@H](c1ccc(-c3cccc(Cl)c3)c(OC)c1)[C@H]1C(=O)N(C)C(=O)[C@H]12,1,-5,5,2
CN(C)C(=O)N1CCN(S(=O)(=O)c2ccc3ccccc3c2)CC1,-8,0,0,-2
CCN(CC)C(=S)SSC(=S)N(CC)CC,20*,1,1,1
COc1ccc2ccccc2c1C(O)c1nccn1C (configuration not stated),38*,-4,1,0
O=[N+]([O-])c1cccc(/C=N/Nc2nccnc2Cl)c1,54*,-1,2,3
Cn1c(SCC(=O)NCC2CCCO2)nc2c(c1=O)SCC2 (configuration not stated),-2,-5,-2,0
COc1ccc(C(=O)n2cc(C(=O)c3cc(C)ccc3O)cn2)cc1OC,-2,-1,53*,-3
CN(C)C(=O)N1CCN(C(=O)c2ccco2)CC1,-1,-3,1,0
C[C@H](NC(=O)c1nc[nH]c1C(=O)N[C@@H](C)C(=O)OC(C)(C)C)C(=O)OCc1ccccc1,1,-2,5,3
CCc1ccc2oc(=O)cc(CN3CCC(C)CC3)c2c1,21*,1,-2,2
COc1ccc(C2CC(c3cccc(OC)c3)n3nc(N)nc3N2)cc1 (configuration not stated),2,2,-8,2
C=CCOc1ccc(C2C(C(=O)c3cccs3)=C(O)C(=O)N2c2nnc(C)s2)cc1 (configuration not stated),12,4,20,4
CC1(C)C(c2cccs2)=[N+]([O-])C2(CCCCC/C2=N\O)N1O (configuration not stated),13*,-1,10,-2
O=C1c2ccccc2C(=O)c2[nH]c(=O)[nH]c21,0,1,3,31*
C(=N\N1CCN(Cc2ccccc2)CC1)/c1ccc(-c2ccccc2)cc1,1,1,0,17*
Cc1ccc(NC(=O)CN(C)C(=O)c2cc3c(s2)CCCCC3)cc1,21*,-5,6,x
Cc1ccc(CN2C(=O)CCC2C(=O)NCCc2ccccc2)cc1 (configuration not stated),-2,4,-3,-1
COC(=O)C(C)NC(=O)C12CC3CC(C1)CC(c1ccc(C)cc1)(C3)C2 (configuration not stated),-2,-1,2,-6
CN(Cc1ccccc1)C(=O)c1[nH]cnc1C(=O)Nc1ccon1,4,1,-3,x
Cc1onc(-c2ccccc2Cl)c1C(=O)N1C=CC(C(F)(F)Cl)=NCC1,4,24*,5,0
O=C1c2ccccc2C(=O)N1C1C=CC=CC=C1,x,-1,x,x
CCN(CC)CCOC(=O)C1(c2ccccc2)CCCC1,36*,-6,-9,-1
C[C@@H]1C[C@H]2[C@@H]3CCC4=CC(=O)C=C[C@]4(C)[C@@]3(F)[C@@H](O)C[C@]2(C)[C@@]1(O)C(=O)CO,1,0,3,0
C[N+](C)(C)c1ccc(/C=N/Nc2nc(Cl)c(C#N)c(Cl)c2Cl)cc1,54*,-6,3,3
O=C(CC1C(=O)NCCN1Cc1ccccc1C(F)(F)F)NCCN1CCOCC1 (configuration not stated),1,3,-2,0
CCN(CC(=O)Nc1c(F)cccc1F)C(=O)c1ccc(C2SCCS2)cc1,-3,2,62*,-1
COc1cc(/C=C2\SC(N3CCC(C)CC3)=NC2=O)ccc1O,1,-14,3,3

# Screening results (PubChem)
